Laboratory results taken from the antibiotic and cytotoxicity screens of Wong et al. (2023).
The campaign covered roughly 39,000 compounds. About 500 (1.3%) were called active. This excerpt belongs to a sample that is enriched for actives.

Each molecule was assayed on S. aureus RN4220 (assay: growth inhibition call (relative growth <= 0.2)). Conditions: 50 µM.
`Nc1ccc(Sc2ccc3ccccc3c2Cl)c(Cl)c1` was tested, and the growth inhibition call was “active”. For `C[C@H](CO)N1C[C@H](C)[C@H](CN(C)S(=O)(=O)c2cccc(F)c2)Oc2ncc(C#CCN(C)C)cc2C1=O`, the growth inhibition call was “inactive”. In the case of `O=C(O)c1ccc(S(=O)(=O)N(Cc2ccc(OC(F)(F)F)cc2)c2ncc(C(F)(F)F)cc2Cl)cc1`, the growth inhibition call is reported as “active”. In the case of `O=C(C[C@H]1CC[C@@H]2[C@H](COC[C@H](O)CN2C(=O)Nc2cccc(Cl)c2)O1)NCc1ccccc1F`, the growth inhibition call is reported as “inactive”. With `C[C@H](CO)N1C[C@H](C)[C@H](CN(C)Cc2ccncc2)OCCCC[C@H](C)Oc2ccc(NC(=O)C3CCCCC3)cc2C1=O` the growth inhibition call was “inactive”. `COc1cc(OC)cc(-c2ccc([C@H]3CC(=O)C[C@@H](c4ccccc4)C34C(=O)c3ccccc3C4=O)cc2)c1` was tested, and the growth inhibition call was “active”. `O=C1C=C(O)C(=O)c2ccccc21` was tested, and the growth inhibition call was “inactive”. `Cc1cc(C(=O)Nc2cccc3c2O[C@H](CN(C)Cc2ccc4c(c2)OCO4)[C@H](C)CN([C@@H](C)CO)C3=O)n(C)n1` was tested, and the growth inhibition call was “inactive”. `C[C@@H]1CN([C@H](C)CO)C(=O)c2cc(NC(=O)Nc3ccc(C(F)(F)F)cc3)ccc2O[C@@H]1CN(C)Cc1ccccc1` was tested, and the growth inhibition call was “inactive”. `C[C@@H]1CN([C@H](C)CO)C(=O)c2c(c3ccccc3n2C)-c2ccccc2CO[C@@H]1CN(C)Cc1ccccc1` was tested, and the growth inhibition call was “inactive”. For `Clc1ccc(CSC(Cn2ccnc2)c2ccc(Cl)cc2Cl)cc1.O=[N+]([O-])O` (stereo not given), the growth inhibition call was “inactive”. With `O=C([C@H]1CCCO1)N1CCNCC1` the growth inhibition call was “inactive”. For `Cc1ccc(S(=O)(=O)Nc2ccc3c(c2)C(=O)N([C@H](C)CO)C[C@@H](C)[C@H](CN(C)S(=O)(=O)c2ccc(C)cc2)OCCCC[C@H](C)O3)cc1`, the growth inhibition call was “inactive”. For `C[C@H](CO)N1C[C@H](C)[C@@H](CN(C)S(=O)(=O)c2cn(C)cn2)Oc2ccc(NC(=O)CCCN(C)C)cc2C1=O`, the growth inhibition call was “inactive”. With `Cc1cc(=O)n2nc(CC(=O)NCCCn3c(C)cccc3=O)nc2[nH]1` the growth inhibition call was “inactive”. `C[C@@H](O[C@H]1OCCN(Cc2n[nH]nc2CN(C)C)[C@H]1c1ccc(F)cc1)c1cc(C(F)(F)F)cc(C(F)(F)F)c1` was tested, and the growth inhibition call was “active”. `Cn1cnc(CCNC(=O)C[C@@H]2CC[C@@H]3[C@H](COC[C@H](O)CN3C(=O)Nc3ccc(C(F)(F)F)cc3)O2)c1` was tested, and the growth inhibition call was “active”. With `COc1cc(C(=O)NS(=O)(=O)c2ccccc2C)ccc1Cc1cn(C)c2ccc(NC(=O)OC3CCCC3)cc12` the growth inhibition call was “active”. In the case of `Cc1noc(C)c1NC(=O)Nc1ccc2c(c1)C(=O)N([C@@H](C)CO)C[C@H](C)[C@@H](CN(C)C(=O)Nc1ccc(C(F)(F)F)cc1)O2`, the growth inhibition call is reported as “inactive”. With `C[C@H](CO)N1C[C@H](C)[C@H](CN(C)C(=O)Nc2ccccc2)Oc2c(NC(=O)Nc3ccc(C(F)(F)F)cc3)cccc2C1=O` the growth inhibition call was “inactive”. In the case of `O=C(C[C@@H]1CC[C@H]2NC[C@@H](O)COC[C@@H]2O1)NCCN1CCCC1`, the growth inhibition call is reported as “inactive”. For `C[C@@H]1CCCCO[C@H](CN(C)CC2CCCCC2)[C@H](C)CN([C@@H](C)CO)C(=O)c2cc(NC(=O)Nc3ccc(C(F)(F)F)cc3)ccc2O1`, the growth inhibition call was “inactive”. `C[C@@H]1CCCCO[C@H](CN(C)S(=O)(=O)c2ccccc2)[C@H](C)CN([C@H](C)CO)C(=O)c2cc(NC(=O)Nc3ccc(C(F)(F)F)cc3)ccc2O1` was tested, and the growth inhibition call was “inactive”. For `C[C@H](CO)N1C[C@H](C)[C@H](CN(C)CC2CC2)OCCCC[C@H](C)Oc2ccc(NC(=O)Cc3ccccc3)cc2C1=O`, the growth inhibition call was “inactive”. `N#CC(c1ccc(Cl)cc1)c1c(Cl)cc(-n2ncc(=O)[nH]c2=O)cc1Cl` (stereo not given) was tested, and the growth inhibition call was “active”. For `CN(C)C1CCN(C(=O)c2cnc(-c3noc4cc(-c5cccc(C(F)(F)F)c5)ccc34)s2)CC1`, the growth inhibition call was “inactive”. `C[C@H](CO)N1C[C@H](C)[C@@H](CN(C)Cc2ccc(-c3ccccc3)cc2)Oc2c(NC(=O)Nc3ccc(C(F)(F)F)cc3)cccc2C1=O` was tested, and the growth inhibition call was “inactive”. `Cn1cnc(S(=O)(=O)N2C[C@H](O)COC[C@@H]3O[C@@H](CC(=O)NC4CCCC4)CC[C@H]32)c1` was tested, and the growth inhibition call was “inactive”. `C[C@@H]1CN([C@@H](C)CO)C(=O)Cc2cc(NC(=O)NC3CCCCC3)ccc2O[C@H]1CN(C)C(=O)Nc1ccc(C(F)(F)F)cc1` was tested, and the growth inhibition call was “inactive”. In the case of `CS(=O)(=O)c1ccc(C(O)C(CF)NC(=O)C(Cl)Cl)cc1` (stereo not given), the growth inhibition call is reported as “active”. With `O=c1[nH]c(=O)c2cc(Br)ccc2[nH]1` the growth inhibition call was “inactive”. With `COc1cccc(S(=O)(=O)N(C)C[C@H]2OCc3cn(nn3)CCCC(=O)N([C@H](C)CO)C[C@@H]2C)c1` the growth inhibition call was “inactive”. `C[C@H]1CN([C@@H](C)CO)C(=O)c2cccc(NS(C)(=O)=O)c2O[C@@H]1CN(C)C(=O)Nc1ccc2c(c1)OCO2` was tested, and the growth inhibition call was “inactive”. With `CC1(C(=O)O)CCC2(C)CCC3(C)C(=CC(=O)C4C5(C)CCC(O)C(C)(C)C5CCC43C)C2C1` (stereo not given) the growth inhibition call was “inactive”. In the case of `c1ccc(-c2nc(C34CC5CC(CC(C5)C3)C4)cs2)cc1`, the growth inhibition call is reported as “inactive”. With `COCCNC(=O)C[C@H]1CC[C@H]2[C@@H](COC[C@@H](O)CN2S(=O)(=O)c2ccccc2C)O1` the growth inhibition call was “inactive”. For `COc1ccc(CN(C)C[C@@H]2Oc3ccc(NC(=O)Nc4ccc(C(F)(F)F)cc4)cc3C(=O)N([C@@H](C)CO)C[C@@H]2C)cc1`, the growth inhibition call was “inactive”. For `CC(C)c1onc(-c2c(Cl)cccc2Cl)c1COc1ccc(C=Cc2cccc(C(=O)O)c2)c(Cl)c1`, the growth inhibition call was “inactive”. `C[C@H](CO)N1C[C@H](C)[C@H](CN(C)Cc2ccc(-c3ccccc3)cc2)Oc2c(NS(=O)(=O)c3ccc(F)cc3)cccc2C1=O` was tested, and the growth inhibition call was “inactive”. In the case of `CCCCCCCc1c(C)c(O)cc2c1[nH]c1ccccc12`, the growth inhibition call is reported as “inactive”. For `CO[C@@H]1CN(C)C(=O)c2cc(NC(=O)C3CCCC3)ccc2OC[C@@H](C)N(C(=O)Nc2ccc(C(F)(F)F)cc2)C[C@H]1C`, the growth inhibition call was “inactive”. `C[C@@H]1CN([C@H](C)CO)C(=O)c2cc(NC(=O)c3ccncc3)ccc2O[C@@H]1CN(C)Cc1ccncc1` was tested, and the growth inhibition call was “inactive”. `O=C([O-])c1ccccc1-c1c2cc(I)c(=O)c(I)c-2oc2c(I)c([O-])c(I)cc12.[Na+].[Na+]` was tested, and the growth inhibition call was “active”. With `CC(=O)OCC1=C(C(=O)O)N2C(=O)[C@@H](NC(=O)CSc3ccncc3)[C@H]2SC1` the growth inhibition call was “active”. In the case of `CC(C)Oc1cccc(CC(=O)N2CCC[C@](CC[N+]34CCC(c5ccccc5)(CC3)CC4)(c3ccc(Cl)c(Cl)c3)C2)c1`, the growth inhibition call is reported as “active”. `NCCCC[C@H](NC(=O)[C@@H]1CCCN1C(=O)[C@@H]1CSSC[C@H](N)C(=O)N[C@@H](Cc2ccccc2)C(=O)N[C@@H](Cc2ccccc2)C(=O)NC(CCC(N)=O)C(=O)N[C@@H](CC(N)=O)C(=O)N1)C(=O)NCC(N)=O` (stereo not given in full) was tested, and the growth inhibition call was “inactive”. `CC[C@H](C)[C@H](N)C1=N[C@H](C(=O)N[C@@H](CC(C)C)C(=O)N[C@H](CCC(=O)O)C(=O)N[C@H](C(=O)N[C@H]2CCCCNC(=O)[C@H](CC(N)=O)NC(=O)[C@@H](CC(=O)O)NC(=O)[C@H](Cc3cnc[nH]3)NC(=O)[C@@H](Cc3ccccc3)NC(=O)[C@H]([C@@H](C)CC)NC(=O)[C@@H](CCCN)NC2=O)[C@@H](C)CC)CS1` was tested, and the growth inhibition call was “active”. With `COc1ccc(NC(=O)Nc2cccc3c2O[C@H](CN(C)S(=O)(=O)c2cn(C)cn2)[C@@H](C)CN([C@H](C)CO)C3=O)cc1` the growth inhibition call was “inactive”. For `OCCOCc1nnn2c1CN(c1ncccn1)CCC2`, the growth inhibition call was “inactive”. `COc1ccccc1CNC(=O)C[C@@H]1CC[C@@H]2[C@H](COC[C@@H](O)CN2C(=O)Nc2ccc(Cl)cc2)O1` was tested, and the growth inhibition call was “active”. In the case of `Oc1c(Cl)cc(Cl)c(Cl)c1Cc1c(O)c(Cl)cc(Cl)c1Cl`, the growth inhibition call is reported as “inactive”. For `COc1ccc(NC(=O)Nc2ccc3c(c2)C(=O)N([C@@H](C)CO)C[C@@H](C)[C@@H](CN(C)S(=O)(=O)c2cn(C)cn2)O3)cc1`, the growth inhibition call was “inactive”. For `CCCNC(=O)N1[C@@H]2c3cccc(=O)n3C[C@H]1[C@H](CO)[C@H]2C(=O)NCC(F)(F)F`, the growth inhibition call was “inactive”. `C[C@H](CO)N1C[C@H](C)[C@H](CN(C)C(=O)Nc2ccc(C(F)(F)F)cc2)Oc2c(NC(=O)Nc3ccc4c(c3)OCO4)cccc2C1=O` was tested, and the growth inhibition call was “inactive”. With `O=C(C[C@H]1CC[C@@H]2[C@H](COC[C@@H](O)CN2C(=O)Nc2ccc(C(F)(F)F)cc2)O1)NCCc1ccncc1` the growth inhibition call was “active”. For `CC(C)NC(=O)N(C)C[C@@H]1Oc2ccc(NC(=O)Cc3ccccc3)cc2CC(=O)N([C@H](C)CO)C[C@@H]1C`, the growth inhibition call was “inactive”. In the case of `C[C@H]1CN([C@@H](C)CO)C(=O)Cc2cc(NS(=O)(=O)c3cccs3)ccc2O[C@@H]1CN(C)C(=O)Nc1cccc2ccccc12`, the growth inhibition call is reported as “inactive”. `COc1ccc([C@@H](NC(=O)C2CCN(CCOc3ccc(Cl)cc3Cl)CC2)c2ccccn2)cc1` was tested, and the growth inhibition call was “inactive”. With `CC1=CC(=O)c2ccccc2C1=O` the growth inhibition call was “active”. With `CCCN(C)C[C@@H]1OCCCC[C@@H](C)Oc2ccc(NC(=O)Nc3ccc(F)cc3)cc2C(=O)N([C@H](C)CO)C[C@H]1C` the growth inhibition call was “inactive”. With `O=C(N[C@H](c1ccc(Cl)cc1)c1ccsc1)C1CCN(Cc2ccc(Oc3ccccc3)cc2)CC1` the growth inhibition call was “inactive”. `CC[C@@]1(O)C[C@H](O[C@H]2C[C@H](N(C)C)[C@H](O[C@H]3C[C@H](O)[C@H](O[C@H]4CCC(=O)[C@H](C)O4)[C@H](C)O3)[C@H](C)O2)c2c(cc3c(c2O)C(=O)c2c(O)cccc2C3=O)[C@H]1C(=O)OC` was tested, and the growth inhibition call was “inactive”. With `C[C@@H]1CCCCO[C@H](CN(C)C)[C@H](C)CN([C@H](C)CO)C(=O)c2cc(NS(=O)(=O)c3cn(C)cn3)ccc2O1` the growth inhibition call was “inactive”. `Cc1noc(C)c1S(=O)(=O)Nc1ccc2c(c1)C(=O)N([C@@H](C)CO)C[C@H](C)[C@H](CN(C)Cc1ccccc1)OCCCC[C@@H](C)O2` was tested, and the growth inhibition call was “inactive”. `Cc1noc(C)c1S(=O)(=O)N(C)C[C@H]1Oc2ccc(NC(=O)CCC(F)(F)F)cc2CC(=O)N([C@H](C)CO)C[C@H]1C` was tested, and the growth inhibition call was “inactive”. `CCCNC(=O)c1cc2c(c(-c3cccc(-c4ccc(F)cc4)c3)n1)[C@H](CCO)N([S@@](=O)C(C)(C)C)C2` was tested, and the growth inhibition call was “inactive”. For `CCCCc1ccc(CC(=O)O)cc1`, the growth inhibition call was “inactive”. For `C[C@@H]1CN([C@H](C)CO)C(=O)c2cccc(NC(=O)C3CC3)c2O[C@H]1CN(C)S(=O)(=O)c1ccc(F)cc1`, the growth inhibition call was “inactive”. For `O=C(C[C@@H]1CC[C@@H]2[C@H](COC[C@@H](O)CN2C(=O)Nc2ccc(Cl)cc2)O1)NCCc1ccncc1`, the growth inhibition call was “inactive”. `O=C(/C=C/c1cccc(-c2cn(-c3cccc(C(=O)N4CCC5(CC4)C(=O)NCN5c4ccccc4)c3)nn2)c1)NO` was tested, and the growth inhibition call was “inactive”.
